The source of these data is PubChem BioAssay AID1508601 (ICCB-Longwood Screening Facility, Harvard Medical School, 2020).

The campaign covered roughly 5,700 compounds. About 85 (1%) were called active. Rule as the data show it: active = p53-positive nuclei above about 36% (passing the limit was not always enough); inactive = the rest. Shown is part of a subset that was picked to be rich in actives.

A short description of assay [1]: nuclear p53 accumulation, HPV+ cells – imaging, p53-positive nuclei imaging, 24 h, 48 h (AID 1508601). The note with it: 24/48 h.
Assay [2] addresses Cellular tumor antigen p53 (Homo sapiens) (UniProt P04637). Described as above. The note with it: 24/48 h, stronger effect = higher value.
Where [3] appears, read: measured here: cell number at 24 h, Library stock concentration: 10 mM.
[4] abbreviates: measured here: cell number at 48 h, Library stock concentration: 10 mM.
The mark [5] stands for this setting: Library stock concentration: 10 mM.
Setting [6] is: measured here: p53 positive nuclei at 24 h, Library stock concentration: 10 mM.
Setting [7] is: measured here: cell number at 24 h, concentration not given here.
The mark [8] stands for this setting: measured here: cell number at 48 h, concentration not given here.
The mark [9] stands for this setting: measured here: p53 positive nuclei at 24 h, concentration not given here.
[10] abbreviates: measured here: cell number at 24 h, Library stock concentration: 3.33 mM.
Setting [11] is: measured here: cell number at 48 h, Library stock concentration: 3.33 mM.
[12] abbreviates: Library stock concentration: 3.33 mM.
[13] abbreviates: measured here: p53 positive nuclei at 24 h, Library stock concentration: 3.33 mM.

Chain of Cellular tumor antigen p53 (Homo sapiens) (P04637 whole entry, looked up): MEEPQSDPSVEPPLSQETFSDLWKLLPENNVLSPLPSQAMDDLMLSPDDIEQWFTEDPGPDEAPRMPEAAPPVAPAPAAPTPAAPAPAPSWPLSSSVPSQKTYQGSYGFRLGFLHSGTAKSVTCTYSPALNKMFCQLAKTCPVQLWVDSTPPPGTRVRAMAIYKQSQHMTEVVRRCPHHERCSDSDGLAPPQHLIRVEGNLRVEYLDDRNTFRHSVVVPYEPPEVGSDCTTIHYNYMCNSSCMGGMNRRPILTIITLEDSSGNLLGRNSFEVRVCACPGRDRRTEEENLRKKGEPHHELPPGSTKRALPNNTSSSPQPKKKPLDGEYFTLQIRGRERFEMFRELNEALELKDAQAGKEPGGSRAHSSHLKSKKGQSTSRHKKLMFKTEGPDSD

On to `O=C(O)c1ccccc1SC1=NS(=O)(=O)c2ccccc21`, for which the nuclei count, normalised came to 117% in assay [1] (measured here: cell number at 24 h, Library stock concentration: 500 nM); 119% in assay [1] (measured here: cell number at 24 h, Library stock concentration: 1.5 uM); 119% in assay [1] (measured here: cell number at 24 h, Library stock concentration: 4.6 uM); 120% in assay [1] (measured here: cell number at 24 h, Library stock concentration: 13.7 uM); 125% in assay [1] (measured here: cell number at 24 h, Library stock concentration: 41 uM); 126% in assay [1] (measured here: cell number at 24 h, Library stock concentration: 123 uM). The nuclei count, normalised was 125% in assay [1] (measured here: cell number at 24 h, Library stock concentration: 370 uM); 119% in assay [1] (measured here: cell number at 24 h, Library stock concentration: 1.111 mM); 120% in assay [1] (measured here: cell number at 24 h, Library stock concentration: 3.333 mM); 112% in assay [1] (setting [3]); 123% in assay [1] (measured here: cell number at 48 h, Library stock concentration: 500 nM); 121% in assay [1] (measured here: cell number at 48 h, Library stock concentration: 1.5 uM). Moreover, the nuclei count, normalised in assay [1] (measured here: cell number at 48 h, Library stock concentration: 4.6 uM) turned out to be 126%; in assay [1] (measured here: cell number at 48 h, Library stock concentration: 13.7 uM), 116%; in assay [1] (measured here: cell number at 48 h, Library stock concentration: 41 uM), 127%; in assay [1] (measured here: cell number at 48 h, Library stock concentration: 123 uM), 121%; in assay [1] (measured here: cell number at 48 h, Library stock concentration: 370 uM), 120%; in assay [1] (measured here: cell number at 48 h, Library stock concentration: 1.111 mM), 117%. Besides, the nuclei count, normalised in assay [1] (measured here: cell number at 48 h, Library stock concentration: 3.333 mM) turned out to be 122%; in assay [1] (setting [4]) it was 111%. In addition, the p53-positive nuclei, normalised was -0.176% (inactive) in assay [2] (Library stock concentration: 500 nM); 0.0563% (inactive) in assay [2] (Library stock concentration: 1.5 uM); -0.0688% (inactive) in assay [2] (Library stock concentration: 4.6 uM); 0.0271% (inactive) in assay [2] (Library stock concentration: 13.7 uM); -0.248% (inactive) in assay [2] (Library stock concentration: 41 uM); -0.212% (inactive) in assay [2] (Library stock concentration: 123 uM). Also, the p53-positive nuclei, normalised in assay [2] (Library stock concentration: 370 uM) was 0.0436% (inactive); in assay [2] (Library stock concentration: 1.111 mM), 0.133% (inactive); in assay [2] (Library stock concentration: 3.333 mM), -0.102% (inactive); in assay [2] (setting [5]), 0.0746% (inactive); in assay [2] (measured here: p53 positive nuclei at 24 h, Library stock concentration: 500 nM), -0.148%; in assay [2] (measured here: p53 positive nuclei at 24 h, Library stock concentration: 1.5 uM), -0.0949%. For the same compound, the p53-positive nuclei, normalised is -0.0339% in assay [2] (measured here: p53 positive nuclei at 24 h, Library stock concentration: 4.6 uM); -0.0316% in assay [2] (measured here: p53 positive nuclei at 24 h, Library stock concentration: 13.7 uM); -0.148% in assay [2] (measured here: p53 positive nuclei at 24 h, Library stock concentration: 41 uM); -0.148% in assay [2] (measured here: p53 positive nuclei at 24 h, Library stock concentration: 123 uM); -0.0409% in assay [2] (measured here: p53 positive nuclei at 24 h, Library stock concentration: 370 uM); -0.0917% in assay [2] (measured here: p53 positive nuclei at 24 h, Library stock concentration: 1.111 mM). The p53-positive nuclei, normalised in assay [2] (measured here: p53 positive nuclei at 24 h, Library stock concentration: 3.333 mM) is -0.0904%; in assay [2] (setting [6]), -0.0218%.

As to `O=C(CCn1cnnn1)N1CCc2[nH]nc(-c3ccc4c(c3)OCO4)c2C1`, the nuclei count, normalised in assay [1] (setting [7]) stood at 107%; in assay [1] (setting [8]), 111%. Also, the p53-positive nuclei, normalised in assay [2] (concentration not given here) is 0.266% (inactive); in assay [2] (setting [9]) it was 0.111%.

In the case of `Cc1ccc([N+](=O)[O-])cc1S(=O)(=O)N(C)N=Cc1cnc2ccc(Br)cn12`, the nuclei count, normalised turned out to be 17.7% in assay [1] (setting [10]) and 14.7% in assay [1] (setting [11]). Further, the p53-positive nuclei, normalised in assay [2] (setting [12]) was 14.4% (inactive); in assay [2] (setting [13]), 4.1%.

As to `CCc1c2c(nc3ccc(OC(=O)N4CCC(N5CCCCC5)CC4)cc13)-c1cc3c(c(=O)n1C2)COC(=O)[C@@]3(O)CC`, the nuclei count, normalised in assay [1] (setting [10]) turned out to be 44.3%; in assay [1] (setting [11]), 30.6%. Also, the values for the p53-positive nuclei, normalised in assay [2] (setting [12]) and in assay [2] (setting [13]) were -0.157% (inactive) and -0.474%, respectively.

Take `Cn1cc(C2=C(c3cn(CCCSC(=N)N)c4ccccc34)C(=O)NC2=O)c2ccccc21`: the nuclei count, normalised in assay [1] (measured here: cell number at 24 h, Library stock concentration: 80 uM) amounted to 108%; in assay [1] (measured here: cell number at 24 h, Library stock concentration: 400 uM), 104%; in assay [1] (measured here: cell number at 24 h, Library stock concentration: 2 mM), 97.9%; in assay [1] (setting [10]), 68.3%; in assay [1] (setting [3]), 38.8%; in assay [1] (setting [7]) it was 102%. For the same compound, the nuclei count, normalised came to 114% in assay [1] (measured here: cell number at 48 h, Library stock concentration: 80 uM); 111% in assay [1] (measured here: cell number at 48 h, Library stock concentration: 400 uM); 98.9% in assay [1] (measured here: cell number at 48 h, Library stock concentration: 2 mM); 63.6% in assay [1] (setting [11]); 29% in assay [1] (setting [4]); 104% in assay [1] (setting [8]). The p53-positive nuclei, normalised was 0.143% (inactive) in assay [2] (Library stock concentration: 80 uM); -0.08% (inactive) in assay [2] (Library stock concentration: 400 uM); 3.66% (inactive) in assay [2] (Library stock concentration: 2 mM); 23.8% (inactive) in assay [2] (setting [12]); 70.5% (active) in assay [2] (setting [5]); 0.319% (inactive) in assay [2] (concentration not given here). Further, the p53-positive nuclei, normalised in assay [2] (measured here: p53 positive nuclei at 24 h, Library stock concentration: 80 uM) was -0.111%; in assay [2] (measured here: p53 positive nuclei at 24 h, Library stock concentration: 400 uM), -0.0611%; in assay [2] (measured here: p53 positive nuclei at 24 h, Library stock concentration: 2 mM), 3.9%; in assay [2] (setting [13]), 33.8%; in assay [2] (setting [6]), 47.3%; in assay [2] (setting [9]), 0.487%.

As to `CN(C)CCCn1cc(C2=C(c3c[nH]c4ccccc34)C(=O)NC2=O)c2ccccc21`, the figures for the nuclei count, normalised in assay [1] (setting [10]) and in assay [1] (setting [11]) were 108% and 105%, respectively. The figures for the p53-positive nuclei, normalised in assay [2] (setting [12]) and in assay [2] (setting [13]) were 0.0456% (inactive) and -0.293%, respectively.

As for `Cn1cc(C2=C(c3cn(CCCN)c4ccccc34)C(=O)NC2=O)c2ccccc21`, the results for the nuclei count, normalised in assay [1] (setting [7]) and in assay [1] (setting [8]) were 114% and 106%, respectively. In addition, the values for the p53-positive nuclei, normalised in assay [2] (concentration not given here) and in assay [2] (setting [9]) were 0.117% (inactive) and 0.12%, respectively.

Turning to `Cc1nsc(NC(=O)NCCC2CCCCCC2)n1`, the nuclei count, normalised in assay [1] (setting [7]) is 106%; in assay [1] (setting [8]), 112%. Further, the p53-positive nuclei, normalised in assay [2] (concentration not given here) is -0.14% (inactive); in assay [2] (setting [9]), -0.0933%.

Take `CC1(C)OC2C[C@H]3[C@@H]4CCC5=CC(=O)CC[C@]5(C)[C@]4(F)C(O)C[C@]3(C)[C@@]2(C(=O)CCl)O1` (some centres not stated): the nuclei count, normalised in assay [1] (setting [10]) amounted to 80.9%; in assay [1] (setting [11]), 80.1%. Moreover, the p53-positive nuclei, normalised in assay [2] (setting [12]) was -0.151% (inactive); in assay [2] (setting [13]), -0.267%.
